Test results as given in PubChem BioAssay (Tox21).
Inconclusive results are not listed. The source made the active and inactive calls. The call rests on the fitted dose curve; in most records, active means well fitted curve in the direction sought with a large enough effect in the signal ratio in the repeat runs (not every such curve was filed as active); inconclusive means weak or mixed curves, or a change in a side signal; inactive means no such curve, though single readings can be large or run the other way; the % refers to the signal ratio.

Assay: qHTS assay to identify small molecule agonists of the NFkB signaling pathway (AID 1159509)
Conditions: NFkB-bla ME-180 cells, beta-lactamase FRET ratio, 5 h; series mostly up to 61 µM
Text: National Center for Advancing Translational Sciences [NCATS]
NIH Chemical Genomics Center [NCGC]
U.S. Environmental Protection Agency [EPA]
National Institutes of Environmental Health Sciences [NIEHS]
National Toxicology Program [NTP]
U.S. Food and Drug Administration [FDA]
Transcription factors and their stimulated target gene expression play pivotal roles across many cellular processes including responses to environmental stimuli. Proper regulation of associated pathways is critical to maintain cell health and function. Constitutive activation of transcription factor pathways has been implicated in tumors as it may block cellular functions such as apoptosis and lead to invasion and metastasis. One important transcription factor that stimulates gene expression in response to cytokines, UV radiation, and other stimuli is nuclear factor-kappa B (NFkB). To measure activation of the NFkB pathway, the CellSensor NFkB-bla ME-180 cell line (Life Technologies, Carlsbad, CA) that stably expresses beta-lactamase reporter gene under the regulation of a NF-kB response element was used. This assay allows measurement of the NFkB pathway activity induced by compounds in a ME-180 cell line. This system quantitates NF-kB activity using a FRET-based assay system where beta-lactamase expression disrupts FRET, allowing for fluorescent measurement of activity. This cell line has been used to screen the Tox21 10K compound library and to identify compounds that induce the NFkB pathway activity.
Tox21 Assay Protocol Summary:
NFkB-bla ME-180 cells were dispensed at 2,000 cells/6 uL of assay medium per well into black wall/clear-bottom 1536-well plates using a Multidrop Combi (ThermoFisher Scientific, Waltham, MA) dispenser. After the assay plates were incubated at 37 C and 5% CO2 for an overnight, 23 nL of compounds dissolved in DMSO, positive controls or DMSO only was transferred to the assay plate by a Pintool station (Kalypsys, San Diego, CA). The assay plates were incubated at 37 C and 5% CO2 for 5 hr. One uL of LiveBLAzer B/G FRET substrate (Life Technologies) was added using a Flying Reagent Dispenser (Aurora Discovery, San Diego, CA) and the plates were incubated at room temperature for 1.5 hr. Fluorescence intensity (405 nm excitation, 460 nm and 530 nm emissions) was measured using an Envision plate reader (PerkinElmer, Shelton, CT).

Row | SMILES | outcome
1 | COc1ccccc1NC(=O)CC(C)=O | inactive
2 | CCCCCCCCCCCCCC(=O)OC(C)C | inactive
3 | COC1=CC(=O)C[C@@H](C)[C@]12Oc1c(Cl)c(OC)cc(OC)c1C2=O | inactive
4 | O=[N+]([O-])c1ccc(O)cc1 | inactive
5 | C1CNCCN1 | inactive
6 | CCCCCCCCCCCCCCCCCC(=O)OCC(O)CO (stereo not given) | inactive
7 | Cc1cnc(NC(=O)C2=C(O)c3ccccc3S(=O)(=O)N2C)s1 | inactive
8 | C#C[C@]1(O)CC[C@H]2[C@@H]3CCc4cc(O)ccc4[C@H]3CC[C@@]21C | inactive
9 | C=C(C)OC(C)=O | inactive
10 | COC(=O)C1CCC(C(=O)OC)CC1 (stereo not given) | inactive
11 | NC(=O)NO | inactive
12 | Cc1ccc(O)c(-n2nc3ccccc3n2)c1 | inactive
13 | CCCCOCCOCCSC#N | inactive
14 | COCCOCCOC | inactive
15 | CCOC(=O)C(C)(C)Oc1ccc(Cl)cc1 | inactive
16 | CCOCCO | inactive
17 | COc1ccc(C(=O)c2ccccc2)c(O)c1 | inactive
18 | COc1cc2c(c(OC)c1OC)-c1ccc(OC)c(=O)cc1[C@@H](NC(C)=O)CC2 | inactive
19 | C[C@]12C=CC(=O)C=C1CC[C@@H]1[C@@H]2C(=O)C[C@@]2(C)[C@H]1CC[C@]2(O)C(=O)CO | inactive
20 | CC(C)CC(C)CC(O)CC(C)C (stereo not given) | inactive

Row | SMILES | outcome
21 | CCN(CC)CCOC(=O)c1ccc(N)cc1 | inactive
22 | CO[C@H]1C=CO[C@@]2(C)Oc3c(C)c(O)c4c(O)c(c(/C=N/N5CCN(C)CC5)c(O)c4c3C2=O)NC(=O)/C(C)=C\C=C[C@H](C)[C@H](O)[C@@H](C)[C@@H](O)[C@@H](C)[C@H](OC(C)=O)[C@@H]1C | inactive
23 | CC(=O)OC/C=C(C)/C=C/C=C(C)/C=C/C1=C(C)CCCC1(C)C | inactive
24 | O=C1OC(c2ccc(O)cc2)(c2ccc(O)cc2)c2ccccc21 | inactive
25 | C=CC(=O)NC(C)(C)CS(=O)(=O)O | inactive
26 | N[C@@H](Cc1c[nH]c2ccc(O)cc12)C(=O)O | inactive
27 | C#C[C@]1(O)CC[C@H]2[C@@H]3CCC4=CC(=O)CC[C@@H]4[C@H]3CC[C@@]21CC | inactive
28 | CCCCOC(=O)CCCCCCCCC(=O)OCCCC | inactive
29 | CC(C)(C)NCC(O)c1ccc(O)c(CO)c1 (stereo not given) | inactive
30 | CCN1CCCC1=O | inactive
31 | CC(=O)c1ccc(S(=O)(=O)NC(=O)NC2CCCCC2)cc1 | inactive
32 | Nc1cccc(N)c1 | inactive
33 | O=C1CCCCCN1 | inactive
34 | O=c1c(-c2ccc(O)cc2)coc2cc(O)cc(O)c12 | inactive
35 | NC(N)=NC(N)=NCCc1ccccc1 | inactive
36 | COc1ccc(O)cc1 | inactive
37 | Cc1cccc2ccccc12 | inactive
38 | OC[C@@H](O)[C@@H](O)[C@H](O)[C@H](O)CO | inactive
39 | Cc1cccc(C)c1O | inactive
40 | C[C@]12CC[C@@H]3c4ccc(O)cc4CC[C@H]3[C@@H]1CCC2=O | inactive
